From PubChem
IL1B secr inh: qHTS for Inhibitors of Inflammasome Signaling: IL-1-beta AlphaLISA Primary Screen; AID 743279, 2014; actives 4.7% (n = 360,000); THP-1 LPS/ATP IL-1B secretion, AlphaLISA, 16 h; hits give low values; activity change, % at 57.5 µM; in the data active means activity change below about -50%; inconclusive means mostly about -30% to -49%
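THP-1 cells pretreated 1 hr with compounds (up to 57.5 uM final), then stimulated with LPS (250 ng/mL final) plus ATP (1.25 mM final); secreted IL-1B measured by AlphaLISA after 16 hr, decreased signal indicating inhibition.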
DT40 TDP1 CPT: qHTS for Inhibitors of human tyrosyl-DNA phosphodiesterase 1 (TDP1): qHTS in cells in presence of CPT. chicken DT40 Tdp1-/-;hTDP1 cells + 20 nM CPT, ATP luminescence, 48 h. Potency, µM (titrated, usually from 46.2 µM), most hits filed as inhibitors. AID 686979, 2013. actives 12% (n = 420,000); further: nearly all actives have a fitted effect of over 55% in size
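Chicken DT40 Tdp1-/- cells stably complemented with human TDP1 were seeded at 400 cells/well in medium containing 20 nM camptothecin, exposed to pin-transferred compounds, and grown at 37 °C for at least 48 hr. Viability was read as ATP luminescence.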
HT1080 IDH1KD tx: qHTS for induction of synthetic lethality in tumor cells producing 2HG: qHTS for the HT-1080-IDH1KD cell line; HT-1080 IDH1 knockdown viability, ATP luminescence, 48 h; Potency, µM (series often up to 46.1 µM), usual class: cytotoxic; actives 2% (n = 360,000)
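IDH1KD HT-1080 cells, 750/well, RPMI + 5% FBS; compound pinned after 2 h settling; 48 h, 37 °C; CellTiter-Glo luminescence; % activity normalised to DMSO and no-cell wells; curves fitted, classed by r2 and efficacy.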
HT1080-NT tox: qHTS for induction of synthetic lethality in tumor cells producing 2HG: qHTS for the HT-1080-NT fibrosarcoma cell line | HT-1080-NT fibrosarcoma viability, CellTiter-Glo ATP luminescence, 48 h | Potency, µM (highest dose often 46.1 µM), hits mostly cytotoxic | actives 1.6% (n = 360,000) | AID 686970, 2013;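 further: NT is the 2HG producing partner of a matched IDH1 knockdown line; nearly all actives have a fitted effect of over 55% in size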
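HT-1080-NT; 750 cells/well; 5% FBS RPMI; 48 h compound, 37 degrees C; CellTiter-Glo luminescence; curve fitting and curve-class assignment.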
TDP1 cell noCPT: qHTS for Inhibitors of human tyrosyl-DNA phosphodiesterase 1 (TDP1): qHTS in cells in absence of CPT; DT40 Tdp1-/- hTDP1 cells, no CPT, ATP luminescence, 48 h; actives 15% (n = 420,000); AID 686978, 2013; Potency, µM (highest dose often 46.2 µM), hits mostly inhibitors; further: nearly all actives have a fitted effect of over 55% in size
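Camptothecin absent (DMSO only). Human TDP1-complemented DT40 knockout cells, 400 cells/well, 37 °C for minimum 48 hr; ATP measured via CellTiter-Glo, 30 min dark incubation, luminescence.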
Numbers stand for hits; . = inactive; ? = inconclusive; / = no result given; ! = a repeat was not active; [ ] = remark or other dose. An excerpt weighted towards active compounds, which were near 19% of everything screened. Unless noted, the call rests on the fitted dose curve; in most records, active means well fitted curve in the direction sought with a large enough effect; inconclusive means small, poorly fitted or top-dose-only effect, or another doubt; inactive means no such curve, though single readings can be large; an effect the other way counts as inactive or inconclusive.

SMILES	IL1B secr inh	DT40 TDP1 CPT	HT1080 IDH1KD tx	HT1080-NT tox	TDP1 cell noCPT
Cc1oc(-c2ccc(Cl)cc2)nc1CS(=O)CC(=O)N1CCC2(CC1)OCCO2 (centres undefined)	.	.	.	.	.
COC(=O)C1=C(c2cc3ccccc3o2)C[C@@H]2CC[C@H]1N2C(=O)NCc1cccc2ccccc12	.	?	.	.	16.4µM
CCC(C)NC(=O)c1c(N)n(CCCOC)c2nc3ccccc3nc12 (centres undefined)	?	.	.	.	?
COc1ccc2cc1Oc1ccc(cc1)C[C@H]1c3cc(c(OC)cc3CCN1C)Oc1c(OC)c(OC)cc3c1[C@H](C2)N(C)CC3	-95.8	5.01µM!	14.6µM	5.8µM	11.2µM!
CC12CC[C@H]3[C@@H](CCC4(O)C[C@H](O)CCC34/C=N/NC(=O)c3ccccc3Cl)C1(O)CCC2C1=CC(=O)OC1 (some centres undefined)	.	.	.	.	.
CCc1ccc(OCC(=O)N2CCN(CCc3ccccn3)CC2)cc1	/	.	/	/	.
CN(C(=O)CCN1C(=O)/C(=C/c2ccc(F)cc2)SC1=S)C1CCS(=O)(=O)C1 (centres undefined)	.	20.6µM	.	.	20.6µM
NC(=NCCC[C@H](N)C(=O)O)N[N+](=O)[O-]	/	.	/	/	.
O=C1NCN(c2ccccc2)C12CCN(C(c1nnnn1C1CCCCC1)C1CC1)CC2 (centres undefined)	.	?	.	?	?
O=C1NC(=S)NC(=O)C1=Cc1cccc2cc3ccccc3cc12	-99	5.2µM	?	?	2.6µM
CN1C(=O)/C(=C\c2ccc(Br)s2)C(=O)NC1=S	-99	?	.	.	16µM
O=C(Oc1ccccc1)N1CCC2(CC1)CN(Cc1ccncc1)C2	/	.	/	/	?
N#CC(c1ccc(Cl)nn1)c1c(F)cccc1Cl (centres undefined)	.	.	.	.	?
O=C(N[C@H]1N=C(c2ccccc2F)c2cccc3c2N(CC3)C1=O)c1cc2ccccc2[nH]1	/	.	/	/	.
COC1=C(C)C(=O)c2c(c(COC(N)=O)c3n2C[C@@H]2[C@@H]3N2C)C1=O (some centres undefined)	/	0.1µM	/	/	0.0251µM
O=C(CCN1CCN(c2ccccc2)CC1)c1ccc(Br)cc1	.	9.2µM	.	.	5.8µM
COCC(C)N(C(=O)CCl)c1c(C)csc1C (centres undefined)	/	.	/	/	.
C[C@H]1O[C@@H](OC2CC[C@]3(C=O)[C@H]4CC[C@]5(C)[C@@H](C6=CC(=O)OC6)CC[C@]5(O)[C@@H]4CC[C@]3(O)C2)CC2OC(C)(C)OC21 (some centres undefined)	-93	1.8µM	0.1µM	0.18µM	1µM
CN(Cc1cccc(-c2ccncc2)c1)C(=O)Oc1ccc([N+](=O)[O-])cc1	.	20.6µM	?	?	16.4µM
Cc1c(Cl)ccc2sc(N3CCN(C(=O)CCS(=O)(=O)c4ccc(F)cc4)CC3)nc12	/	0.58µM	/	/	0.46µM
O=C1NC(=O)C(=Cc2ccccc2[N+](=O)[O-])C(=O)N1	.	15µM	.	.	16µM
CC/C=C/CC(=O)N[C@@H](c1ccccc1)[C@@H](O)C(=O)O[C@H]1C[C@@]2(O)[C@@H](OC(=O)c3ccccc3)C3[C@](C)(C(=O)[C@H](OC(C)=O)C(=C1C)C2(C)C)[C@@H](O)C[C@H]1OC[C@@]31OC(C)=O (some centres undefined)	.	0.021µM	0.0052µM	0.041µM	0.18µM
CC1=NN(Cc2c[nH]c3ccccc23)C(C)(C)C1	.	.	.	.	.
COc1cccc(Cn2c(-c3cccs3)noc2=O)c1	.	.	?	.	?
c1cc(CNCCc2ccc3c(c2)OCO3)ccn1	.	.	.	.	.
SMILES	IL1B secr inh	DT40 TDP1 CPT	HT1080 IDH1KD tx	HT1080-NT tox	TDP1 cell noCPT
CCN(CC)S(=O)(=O)c1ccc(C(=O)NC(=S)N2CCN(c3ccccc3O)CC2)cc1	.	?	.	.	18µM
CCCCn1c(NC(=O)c2ccc(Br)o2)c(C(=O)OCC)c2nc3ccccc3nc21	.	?	.	?	20.6µM
C[C@H](CO)N1C[C@H](C)[C@@H](CN(C)S(=O)(=O)c2cccs2)Oc2ccc(NC(=O)Nc3ccc4c(c3)OCO4)cc2C1=O	?	21µM	.	.	18µM
CCOP(=O)(Nc1ccc2c(c1)C(=NNC(N)=S)c1ccccc1-2)OCC	.	18µM	?	?	9.2µM
CCc1ccc(Nc2nc3c(S(=O)(=O)c4ccc(C)cc4)nnn3c3ccsc23)cc1	/	3.66µM	/	/	3.66µM
O=C1NC(=O)C(=O)C(=O)N1	/	?	/	/	.
O=C1NC(=O)C(=Cc2cc3c(cc2[N+](=O)[O-])OCO3)C(=O)N1	.	.	.	.	?
COc1ccc2c(c1)c(=O)c(C(=O)c1ccc(Cl)cc1)cn2CC(=O)Nc1ccc2c(c1)OCCO2	/	18µM	/	/	21µM
COc1ccc(S(=O)(=O)N(C)C[C@H]2Oc3c(NC(=O)NC4CCCCC4)cccc3C(=O)N([C@H](C)CO)C[C@@H]2C)cc1	-55	?	.	.	?
O=C1c2ccccc2S(=O)(=O)c2cc(C(=O)N3CCN(c4c(Cl)cncc4Cl)CC3)ccc21	.	?	.	.	15µM
Cc1ccccc1CS(=O)(=O)Cc1ccc(C(=O)N2CCC3(CC2)OCCO3)o1	.	.	.	.	.
CCC(Oc1cc(Cl)ccc1Cl)C(=O)N1CCC2(CC1)OCCO2 (centres undefined)	.	.	.	.	.
O=c1[nH]c2ccccc2n1C1CCN(C(c2ccccc2)c2nnnn2-c2ccc3c(c2)OCCO3)CC1 (centres undefined)	.	18µM	?	?	18µM
C[C@H](NC(=O)[C@@H](N)Cc1ccc(O)cc1)C(=O)NCC(=O)N(C)[C@@H](Cc1ccccc1)C(=O)N[C@H](CO)CCS(C)=O (some centres undefined)	/	?	/	/	.[4.12 µM]
C[C@H](CO)N1C[C@H](C)[C@H](CN(C)S(=O)(=O)c2ccccc2)Oc2ccc(NC(=O)NC3CCCCC3)cc2CC1=O	?	?	.	.	?
COc1ccc(NC(=O)C2(C)Cc3c(-c4ccc(N(C)C)cc4)ccnc3O2)cc1OC (centres undefined)	.	?	.	.	?
CCCCCCCCC(c1nc2cc(C)c(C)cc2[nH]1)n1c(=O)c(-c2ccccc2Br)nc2ccccc21 (centres undefined)	.	.	.	.	?
CCOC(=O)c1ccc2c(c1)N(C)C(=O)c1ccccc1S2	.	?	.	.	?
CN(C)CC1CCCCC1OC(=O)Cc1ccc(Cl)c([N+](=O)[O-])c1 (centres undefined)	.	.	.	.	.
O=C(Nc1ccccc1OC(=O)N1CCCCC1)N1CCCCC1	.	.	.	.	.
FC(F)(F)c1ccccc1CCN1CCNCC1	.	.	.	.	.
CC(=O)O[C@H]1CC[C@@]2(C)C(=CC[C@@H]3[C@@H]2CC[C@]2(C)C(=O)CC[C@@H]32)C1	.	?	.	?	?
Cc1c(C=O)c2ccccc2n1Cc1ccccc1	.	.	.	.	.
CCNC(=S)NCCC1=c2ccccc2=N/C1=C\c1c(O)n(C)c(=O)n(C)c1=O	.	?	.	.	20.6µM
COC(=O)c1c(-c2ccc(Cl)cc2)noc1N1CCN(c2ccc(C(C)=O)cc2)CC1	/	?	/	/	21µM
